Measured values published in PubChem BioAssay AID1159580 (chemical genetic matrix, 2015).
Values joined by “and” are separate entries in the source; they are usually repeats but may differ in a detail not shown here. Equal values may be shown once. In all, about 5,500 compounds went through this assay and about 2,000 (36%) were called active. Not shown: some 18% with an inconclusive outcome. Rule as the data show it: active = normalized growth mostly below about 0.91 (no sharp cut-off); inconclusive = no clear call, values can overlap the other calls; inactive = mostly above about 0.92. This is one part of the list.

Assay: chemical genetic growth profiling, strain panel (AID 1159580);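 also: tested at 20 µM; growth read once vehicle control cultures reached saturation at 30 °C; 1 = growth at the plate median or of vehicle wells; lower values mean less growth of the strain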
Conditions: S. cerevisiae deletion strains, growth OD

Measured: normalized growth

CC(=O)OC1CCC2(C)C(=CC=C3C2CCC2(C)C3CCC2C(C)/C=C/C(C)C(C)C)C1(C)C (configuration not stated)
inactive: locus YAL021C, strain ccr4, stronger effect = lower value 0.994 | locus YAL026C, strain drs2, stronger effect = lower value 1.02 | locus YAL030W, strain snc1, stronger effect = lower value 1.02 | locus YBL061C, strain skt5, stronger effect = lower value 1.02 | locus YBR009C, strain hhf1, stronger effect = lower value 1.01 | locus YBR021W, strain FUR4, stronger effect = lower value 1.02 | locus YBR023C, strain chs3, stronger effect = lower value 1.03 | locus YBR171W, strain sec66, stronger effect = lower value 1.04 | locus YBR229C, strain ROT2, stronger effect = lower value 1.01 | locus YBR231C, strain swc5, stronger effect = lower value 1.04 | locus YBR279W, strain paf1, stronger effect = lower value 1.02 | locus YCL011C, strain gbp2, stronger effect = lower value 1.03 | locus YCL016C, strain dcc1, stronger effect = lower value 1.01 | locus YCL029C, strain bik1, stronger effect = lower value 1.01 | locus YCL069W, strain vba3, stronger effect = lower value 1.02 | locus YCR088W, strain abp1, stronger effect = lower value 1.03 | locus YDL005C, strain med2, stronger effect = lower value 1.04 | locus YDL035C, strain GPR1, stronger effect = lower value 1.03 | locus YDL040C, strain nat1, stronger effect = lower value 1.02 | locus YDL074C, strain BRE1, stronger effect = lower value 1.06 | locus YDL101C, strain DUN1, stronger effect = lower value 1.02 | locus YDL185W, strain tfp1, stronger effect = lower value 0.993 | locus YDL192W, strain arf1, stronger effect = lower value 1 | locus YDR001C, strain nth1, stronger effect = lower value 1.03 | locus YDR069C, strain doa4, stronger effect = lower value 1.02 | locus YDR101C, strain arx1, stronger effect = lower value 0.974 | locus YDR137W, strain rgp1, stronger effect = lower value 1.03 | locus YDR159W, strain sac3, stronger effect = lower value 1.04 | locus YDR162C, strain NBP2, stronger effect = lower value 0.995 | locus YDR195W, strain ref2 1.05 | locus YDR297W, strain sur2, stronger effect = lower value 1.02 | locus YDR318W, strain mcm21, stronger effect = lower value 1 | locus YDR334W, strain swr1, stronger effect = lower value 1.03 | locus YDR335W, strain msn5, stronger effect = lower value 1.02 | locus YDR388W, stronger effect = lower value 1.02 | locus YDR392W, strain spt3, stronger effect = lower value 0.992 | locus YDR502C, strain sam2, stronger effect = lower value 0.989 | locus YEL003W, strain gim4, stronger effect = lower value 1.03 | locus YEL037C, strain rad23, stronger effect = lower value 1.02 | locus YEL061C, strain CIN8 (second series), stronger effect = lower value 1.04 | locus YEL061C, strain CIN8, stronger effect = lower value 1.01 | locus YER015W, strain faa2, stronger effect = lower value 1.03 | locus YER016W, strain bim1, stronger effect = lower value 1.02 | locus YER110C, stronger effect = lower value 1.01 | locus YER111C, strain swi4, stronger effect = lower value 1.02 | locus YER155C, strain BEM2 (second series), stronger effect = lower value 1.05 | locus YER155C, strain BEM2, stronger effect = lower value 0.998 | locus YER167W, strain BCK2, stronger effect = lower value 1.04 | locus YFR010W, strain ubp6, stronger effect = lower value 1.04 | locus YGL078C, strain dbp3, stronger effect = lower value 0.987 | locus YGL086W, strain mad1, stronger effect = lower value 0.994 | locus YGL167C, strain pmr1, stronger effect = lower value 1.02 | locus YGL173C, strain kem1, stronger effect = lower value 1.03 | locus YGL227W, strain vid30, stronger effect = lower value 1.03 | locus YGL240W, strain doc1, stronger effect = lower value 1 | locus YGL248W, strain PDE1, stronger effect = lower value 1.01 | locus YGL253W, strain hxk2, stronger effect = lower value 1.03 | locus YGR078C, strain PAC10, stronger effect = lower value 1.04 | locus YGR135W, strain pre9, stronger effect = lower value 0.996 | locus YGR252W, strain gcn5, stronger effect = lower value 1.03 | locus YHR013C, strain ard1, stronger effect = lower value 1.03 | locus YHR027C, strain rpn1, stronger effect = lower value 1.04 | locus YHR030C, strain SLT2, stronger effect = lower value 1.01 and 0.996 | locus YHR079C, strain IRE1 (second series), stronger effect = lower value 0.998 | locus YHR079C, strain IRE1, stronger effect = lower value 1.03 | locus YHR094C, strain hxt1, stronger effect = lower value 0.991 | locus YHR129C, strain ARP1, stronger effect = lower value 1.03 | locus YHR142W, strain chs7, stronger effect = lower value 1.05 | locus YHR200W, strain rpn10, stronger effect = lower value 0.986 | locus YIL066C, strain RNR3, stronger effect = lower value 1.03 | locus YIL073C, strain SPO22, stronger effect = lower value 1.03 | locus YIL125W, strain kgd1, stronger effect = lower value 1 | locus YIR030C, strain dcg1, stronger effect = lower value 1 | locus YJL092W, strain hpr5, stronger effect = lower value 1.03 | locus YJL095W, strain BCK1 (second series), stronger effect = lower value 1.02 | locus YJL095W, strain BCK1, stronger effect = lower value 1.03 and 0.996 | locus YJL115W, strain asf1, stronger effect = lower value 1.03 | locus YJL129C, strain trk1, stronger effect = lower value 1.05 | locus YJL134W, strain LCB3, stronger effect = lower value 1.01 | locus YJL154C, strain vps35, stronger effect = lower value 1.03 | locus YJL164C, strain tpk1, stronger effect = lower value 1.01 | locus YJL166W, strain qcr8, stronger effect = lower value 1.02 | locus YJL168C, strain set2, stronger effect = lower value 1 | locus YJL187C, strain SWE1 (second series), stronger effect = lower value 1.03 | locus YJL187C, strain SWE1, stronger effect = lower value 1.04 | locus YJR043C, strain POL32, stronger effect = lower value 1.03 | locus YJR066W, strain TOR1, stronger effect = lower value 0.936 | locus YKL009W, strain mrt4, stronger effect = lower value 1.01 | locus YKL068W, stronger effect = lower value 1.01 | locus YKL085W, strain MDH1 (second series), stronger effect = lower value 1 | locus YKL085W, strain MDH1, stronger effect = lower value 1 | locus YKL160W, strain elf1, stronger effect = lower value 0.997 | locus YKR001C, strain vps1, stronger effect = lower value 0.988 | locus YKR026C, strain gcn3, stronger effect = lower value 1.03 | locus YKR091W, strain srl3, stronger effect = lower value 1.03 | locus YLL001W, strain dnm1, stronger effect = lower value 1.01 | locus YLL026W, stronger effect = lower value 1.02 | locus YLL041C, strain sdh2, stronger effect = lower value 1.02 | locus YLR027C, strain aat2, stronger effect = lower value 1 | locus YLR039C, strain RIC1, stronger effect = lower value 1.04 | locus YLR058C, strain SHM2, stronger effect = lower value 1.01 | locus YLR102C, strain apc9, stronger effect = lower value 0.988 | locus YLR113W, strain HOG1, stronger effect = lower value 0.995 | locus YLR221C, strain rsa3, stronger effect = lower value 1.02 | locus YLR258W, strain gsy2, stronger effect = lower value 1 | locus YLR262C, strain YPT6 (second series), stronger effect = lower value 1.01 | locus YLR262C, strain YPT6, stronger effect = lower value 1.07 | locus YLR268W, strain sec22, stronger effect = lower value 0.998 | locus YLR320W, strain mms22, stronger effect = lower value 1.03 | locus YLR330W, strain CHS5, stronger effect = lower value 1.02 | locus YLR342W, strain FKS1 (second series), stronger effect = lower value 1.12 | locus YLR342W, strain FKS1, stronger effect = lower value 1.02 | locus YLR357W, strain rsc2, stronger effect = lower value 1.06 | locus YLR370C, strain arc18, stronger effect = lower value 1.06 | locus YLR371W, strain rom2, stronger effect = lower value 1.01 | locus YLR384C, strain iki3, stronger effect = lower value 1.03 | locus YLR418C, strain cdc73, stronger effect = lower value 1.02 | locus YML016C, strain PPZ1, stronger effect = lower value 1 | locus YML032C, strain rad52, stronger effect = lower value 1 | locus YML120C, strain ndi1, stronger effect = lower value 1.02 | locus YML124C, strain tub3, stronger effect = lower value 0.987 | locus YMR058W, strain fet3, stronger effect = lower value 1.05 | locus YMR078C, strain ctf18, stronger effect = lower value 0.998 | locus YMR125W, strain sto1, stronger effect = lower value 1.03 | locus YMR129W, stronger effect = lower value 1.03 | locus YMR205C, strain PFK2, stronger effect = lower value 1.02 | locus YMR223W, strain ubp8, stronger effect = lower value 1 | locus YMR231W, strain pep5, stronger effect = lower value 1.02 | locus YMR263W, strain SAP30, stronger effect = lower value 1.03 | locus YMR307W, strain GAS1, stronger effect = lower value 1 | locus YNL067W, strain RPL9B, stronger effect = lower value 1.04 | locus YNL071W, strain lat1, stronger effect = lower value 1.03 | locus YNL183C, strain NPR1, stronger effect = lower value 0.965 | locus YNL209W, strain ssb2, stronger effect = lower value 1.01 | locus YNL233W, strain BNI4, stronger effect = lower value 1.03 | locus YNL248C, strain rpa49, stronger effect = lower value 0.965 | locus YNL250W, strain rad50, stronger effect = lower value 0.99 | locus YNL271C, strain bni1, stronger effect = lower value 1 | locus YNL298W, strain CLA4, stronger effect = lower value 0.979 | locus YNL307C, strain MCK1, stronger effect = lower value 1.02 | locus YNL322C, strain KRE1 (second series), stronger effect = lower value 1.02 | locus YNL322C, strain KRE1, stronger effect = lower value 1.02 | locus YNR049C, strain mso1, stronger effect = lower value 1.02 | locus YNR052C, strain pop2, stronger effect = lower value 1.01 | locus YOL012C, strain htz1 1.7 | locus YOL147C, strain pex11, stronger effect = lower value 1 | locus YOR001W, strain rrp6, stronger effect = lower value 1.04 | locus YOR061W, strain CKA2, stronger effect = lower value 1 | locus YOR069W, strain VPS5, stronger effect = lower value 1.01 | locus YOR070C, strain gyp1, stronger effect = lower value 1.02 | locus YOR080W, strain dia2, stronger effect = lower value 1.02 | locus YOR083W, strain WHI5, stronger effect = lower value 0.998 | locus YOR106W, strain vam3, stronger effect = lower value 1.02 | locus YOR136W, strain idh2, stronger effect = lower value 0.987 | locus YOR144C, strain elg1, stronger effect = lower value 0.988 | locus YOR184W, strain ser1, stronger effect = lower value 0.983 | locus YOR231W, strain MKK1, stronger effect = lower value 1.04 | locus YOR265W, strain rbl2, stronger effect = lower value 1.01 | locus YOR270C, strain vph1, stronger effect = lower value 1.03 | locus YOR290C, strain snf2, stronger effect = lower value 0.993 | locus YOR316C, strain cot1, stronger effect = lower value 0.989 | locus YPL051W, strain arl3, stronger effect = lower value 1.02 | locus YPL055C, strain LGE1, stronger effect = lower value 1.07 | locus YPL078C, strain atp4, stronger effect = lower value 0.999 | locus YPL106C, strain sse1, stronger effect = lower value 1.05 | locus YPL240C, strain hsp82, stronger effect = lower value 1.03 | locus YPL256C, strain CLN2, stronger effect = lower value 1.04 | locus YPR119W, strain clb2, stronger effect = lower value 1 | locus YPR141C, strain kar3, stronger effect = lower value 0.982 | locus YPR163C, strain tif3, stronger effect = lower value 0.978 | locus YPR167C, strain met16, stronger effect = lower value 1.01 | strain wtn01, stronger effect = lower value 0.984
